KCNH2 WT inh: qHTS for Inhibitors of KCHN2 3.1: Wildtype qHTS; AID 720551, 2013; actives 0.37% (n = 340,000); Voltage-gated inwardly rectifying potassium channel KCNH2 (Homo sapiens), Q12809; U2OS, BacMam KCNH2, thallium flux FluxOr; active compounds read low; activity change, % at 1.84 µM;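 active = maximum activity change below -70%; inconclusive = maximum activity change between -70% and -50%; inactive = maximum activity change above -50%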; also: % is scaled to controls: 0 for no effect and ±100 for the full control effect
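U2OS cells were transduced with wild-type KCNH2 virus (2.03 x 10^8 / mL) for 4 h at room temperature, then cultured overnight at 37 C. Thallium flux was read with FluxOr dye. Rate constants were normalized to DMSO controls.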
TRPV1 potentiator: HTS Assay for Compounds that Act as Potentiators of the Vanilloid Receptor 1; TRPV1-expressing cells, Fluo-8 calcium influx, capsaicin EC20 potentiation; potentiation, % at 8.33 µM; actives 0.02% (n = 320,000); AID 540277, 2011; in the data active = potentiation above about 80%; inconclusive = between about 30% and that limit; also: 0% is about no effect
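TRPV1-expressing cells were cultured overnight at 35.5C and loaded with Fluo-8 calcium dye for 40 to 90 min at room temperature. After a 10 s baseline, compound was added and calcium influx was read kinetically for 3 min (ex 480/em 520 nm).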
KCNH2 3.1 inh: qHTS for Inhibitors of KCHN2 3.1: Mutant qHTS; AID 720553, 2013; activity change, % (tested at about 1.8 µM); U2OS KCNH2 3.1, thallium flux FluxOr; active compounds read low; actives 0.95% (n = 340,000); Potassium voltage-gated channel subfamily H member 2, brain isoform KCNH2 3.1 (human);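 active = maximum activity change below -70%; inconclusive = maximum activity change from -70% to -50%; inactive = maximum activity change above -50%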;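 also: thallium influx rate constant from kinetic fluorescence after stimulation buffer; % is scaled to controls: 0 for no effect and ±100 for the full control effect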
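U2OS cells transduced with KCNH2 3.1 mutant virus (1.77 x 10^8 /mL, 4 h), plated overnight at 37 C, loaded 45 min with FluxOr dye plus Red40 quencher. Thallium flux rate constant from kinetic reads after stimulation buffer, normalised to controls.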
TRPV1 agonist: HTS Assay for Compounds that Act as Agonists of the Vanilloid Receptor 1. TRPV1-expressing cells, Fluo-8 calcium influx, agonist mode. Transient receptor potential cation channel subfamily V member 1 (Homo sapiens), Q8NER1. actives 0.19% (n = 320,000). activation, % at 8.33 µM; in the data active = activation above about 80%; inconclusive = between about 30% and that limit; also: 0% is about no effect
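Cells expressing TRPV1 were dye-loaded with Fluo-8 and read kinetically: 10 s baseline, 3 min after compound (agonist portion), then 2 min after EC20 capsaicin (allosteric enhancer portion). Calcium-bound dye fluorescence at 480/520 nm.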
* marks the source's active call; other numbers are inactive results; ? = inconclusive; nt = not tested or not shown. In the library only some 1.2% were active in any assay of this set; here they are far more common.

SMILES	KCNH2 WT inh	TRPV1 potentiator	KCNH2 3.1 inh	TRPV1 agonist
C=CC[n+]1ccc(/C=C2\C=Cc3cc(C)ccc3N2CC)c2ccccc21	0	-8	-115*	-1
Cc1cc(NC(=O)CSCC(=O)OCC(=O)c2cccc(Br)c2)no1	-10	4	5	5
COc1ccccc1Cc1nnnn1CC(=O)O	0	7	-92*	6
O=C(Nc1ccccc1Oc1cccnc1)C1CCCN(C/C=C/c2ccc(F)cc2)C1 (stereo unspecified)	-98*	-4	-93*	4
O=C(CSc1ccc(Cl)cc1)N1CCN(c2ncc(C(F)(F)F)cc2Cl)CC1	28	4	-124*	?
COC(=O)c1c(NC(=O)/C=C/C(=O)O)sc(Cc2ccccc2)c1C	2	15	20	1
COc1ccc(NC(=S)Nc2ccc3nccnc3c2)cc1	-4	22	2	-3
CO/N=C/c1ccc(N2CCN(C(=O)c3ccc(F)cc3)CC2)c([N+](=O)[O-])c1	9	-19	-102*	18
CCOC(=O)c1cc2c(c(-c3ccccc3)n1)[C@H](CCO)N(S(=O)(=O)C(C)(C)C)C2	-3	nt	-1	nt
Cc1ccc(NC(=O)C2CCN(S(=O)(=O)c3cccc(C(F)(F)F)c3)CC2)nc1	3	-12	0	-1
Cc1ccc(O)c(NC(=O)CSc2ccc(Cl)cc2)c1	-12	0	-105*	?
O=C(CN1CCN(Cc2ccc(Cl)cc2)CC1)N/N=C/C=C/c1ccccc1[N+](=O)[O-]	-36	-3	-91*	4
S=c1[nH]nc(Nc2ccc(Cl)cc2)s1	12	4	-91*	-13
O=C(CC12CC3CC(CC(C3)C1)C2)NC(=S)Nc1ccc(CN2CCOCC2)cc1	0	1	-77*	5
CC[C@]12c3[nH]c4ccccc4c3CCN1C(=O)C(CC(=O)NCCN1CCOCC1)C[C@@H]2C(=O)N1CCN(C(=O)C2CC2)CC1 (stereo partly specified)	-114*	nt	6	nt
C/C(=N\NC(=O)c1ccccc1-n1cccc1)C1CC1	-4	0	-76*	0
COc1ccc(S(=O)(=O)N(CC(=O)N/N=C/c2cccs2)c2cc(C)cc(C)c2)cc1OC	1	8	-95*	1
COc1ccc(N2CCN(CC(O)COC(c3ccc(F)cc3)c3ccc(F)cc3)CC2)cc1 (stereo unspecified)	-82*	26	-119*	-3
CC(C)CN(CC(C)C)C1=N/C(=C\c2ccco2)C(=O)N1c1ccccc1	7	-2	-2	21
Cc1ccc(SCc2nc3ccccc3n2CC(=O)Nc2ccc(Cl)cc2)cc1	18	5	-1	3
Cc1ccc(NC(=O)CSc2nc3ccccc3c(=O)n2Cc2cccs2)cc1	15	-5	-73*	27
O=C(NC1CCCCC1)N1CCC(c2nc3ccccc3[nH]2)CC1	-4	8	11	-7
CCOC(=O)C1(CCOc2ccccc2)CCN(Cc2ccc(O)cc2)CC1	-21	-5	-84*	16
Cc1cccc(N2CCN(C(=S)Nc3ccc4nc(N5CCOCC5)cc(C)c4c3)CC2C)c1 (stereo unspecified)	-15	?	-76*	-18
COc1ccc(Cl)cc1N(CC(=O)NC(C)(C)C)S(=O)(=O)c1ccc(C)c([N+](=O)[O-])c1	-3	-12	-2	9
SMILES	KCNH2 WT inh	TRPV1 potentiator	KCNH2 3.1 inh	TRPV1 agonist
COc1ccc(CC(=O)Nc2ccc(S(=O)(=O)N3CCCCC3)cc2)cc1OC	4	-12	-3	88*
O=C(CCC(=O)c1ccc(Cl)cc1)OCc1nc2ccsc2c(=O)[nH]1	26	14	-16	-2
COc1ccc(N2CCN(c3ncnc4scc(-c5ccccc5)c34)CC2)cc1	4	-2	-23	0
O=C(NCCN1CCN(Cc2ccc([N+](=O)[O-])cc2)CC1)C(=O)Nc1ccccc1	?	4	-82*	-3
CNC(=O)CSc1nnc(-c2ccco2)n1-c1cc(C)ccc1C	-140*	0	0	1
NS(=O)(=O)Nc1c(Br)cc(Br)c2cccnc12	nt	-6	nt	2
Cc1cccc(NC(=O)CN2C(=O)S/C(=C\c3ccc(O)c([N+](=O)[O-])c3)C2=O)c1	8	84*	4	3
COc1cc(CN2CCC(CO)(Cc3cccc(C(F)(F)F)c3)CC2)ccc1F	16	3	-30	-2
CCNc1nc(NCC)nc(N(C#N)CCOc2ccccc2)n1	-5	3	17	6
Cc1nnc(SCC(=O)Nc2ccc(N(C)C)cc2)[nH]c1=O	nt	-9	nt	-3
CC1CCN(C2=NC(=O)/C(=C/c3ccccc3F)S2)CC1	11	-4	-4	88*
COc1ccc(S(=O)(=O)N2CCN(C)CC2)cc1Br	0	1	-3	-2
Cc1ccc(Nc2nnc(SCC(=O)NCC3CCCO3)s2)cc1 (stereo unspecified)	-3	nt	16	nt
CCCN1CCC(=O)N([C@H](CO)c2ccccc2)CC1	-3	-7	6	2
CC1=NN(c2nc(N)nc(/C(C#N)=C/c3ccc([N+](=O)[O-])o3)n2)C(C)(C)C1	-6	nt	-72*	nt
CN(C)Cc1ccccc1COc1ccccc1	38	12	3	3
COc1ccc(C(=O)N2CCN(c3ccc(NC(=O)Cc4ccccc4)cc3)CC2)cc1	-25	5	-83*	1
CC1CCCCN1C(=O)c1ccc(C(=O)Nc2ccc(F)cc2)cc1 (stereo unspecified)	5	-9	-7	3
CCCNC(=O)C(Cc1ccccc1F)NC(=O)c1ccc(C#N)cc1 (stereo unspecified)	7	-20	-99*	17
O=C(O)c1ccc(NC(C(=O)c2ccccc2)c2ccccc2)cc1 (stereo unspecified)	-4	nt	-2	nt
O=C(COC(=O)c1ccccc1)NCC1COc2ccccc2O1 (stereo unspecified)	-246*	nt	4	nt
O=S(=O)(/C=C/C=C/S(=O)(=O)c1ccccc1)c1ccccc1	1	nt	?	nt
O=C(CN(Cc1ccco1)S(=O)(=O)c1ccccc1)N/N=C/c1ccccc1C(=O)O	-2	23	-104*	-4
Cc1ccc2cccc(CC(=O)NN)c2c1	15	nt	-23	nt
CCOC(=O)C1(CCc2ccccc2)CCN(Cc2ccc(O)cc2)CC1	-113*	-47	-116*	26
O=C(NCCCCCCCN1CCCCCCC1)C(C1CCCCC1)C1CCCCC1	13	nt	-16	nt

High-throughput results (PubChem BioAssay)
